Data on five compounds can be found in PubChem BioAssay.

For assay [1], the system named is PRMT1 (protein arginine N-methyltransferase 1). In words: PRMT1 binders on small-molecule microarrays, primary screen, biochemical, small-molecule microarray, 635 nm fluorescence (AID 1088).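 Also: binding of Prmt1 protein to compounds spotted on small-molecule microarray slides.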 The following applies: small-molecule microarray binding, higher = more signal.
A short description of assay [2]: yeast growth modulation, basal conditions, primary screen, YJM789 clinical isolate, OD600, 24 h (AID 1089).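 Also: growth of clinical yeast isolate S. cerevisiae YJM 789 seeded 1000 cells per well; test concentration not given here.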 The following applies: S. cerevisiae YJM789 growth, higher = more signal, called active from +8 up or from −8 down.
Assay [3] in a line: fission yeast growth modulation, primary screen, strain 972, OD600, 24 h, no modulator (AID 1090).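 Also: basal condition with compound alone and no growth modifier present; test concentration not given here.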 The following applies: S. pombe 972 growth, higher = more signal, called active from +8 up or from −8 down.
Assay [4] in a line: S. cerevisiae growth modulation with rapamycin, primary screen, strain BY4716, OD600, 96 h (AID 1091). Also: test concentration not given here. The following applies: higher = more signal, called active from +8 up or from −8 down.
Assay [5] addresses Torsin-1A-interacting protein 2 (Homo sapiens) (UniProt Q8NFQ8). Description: LULL1 binders on small-molecule microarray, primary screen, cell lysate, human LULL1 lysate, 635/667 nm fluorescence (AID 1092).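 Also: probe is lysate of COS7 cells overexpressing human LULL1; score merges per-feature 667 nm fluorescence with signal-to-noise.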 The following applies: hLULL1 lysate binding, 635 nm fluorescence, higher = more signal.
A short description of assay [6]: E. coli growth modulation, two-sided OD650, primary screen, E. coli filamentation project, strain DRC41, 24 h (AID 1093).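 Also: MC1000 strain lacking acrAB efflux and sulA so SOS filamentation is blocked; test concentration not given here.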 The following applies: OD650, 24 h, higher = more signal, called active from +8 up or from −8 down.
Assay [7] in a line: small-molecule microarray binders of probe aLefty2, primary screen, biochemical, biotinylated probe, 635/667 nm fluorescence (AID 1094).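 Also: score merges spot fluorescence near 667 nm with spot signal-to-noise ratio.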 Conditions: higher = more signal.
Assay [8] has as its system Noggin (protein binding on small-molecule microarray). Description: Noggin binders on small-molecule microarray, primary screen, biochemical, 635/667 nm fluorescence (AID 1095).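 Also: score merges 667 nm feature fluorescence with signal to noise over triplicate slides.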 The following applies: 635 nm fluorescence, higher = more signal.
Assay [9] addresses Neurogenic locus notch homolog protein 3 (Homo sapiens) (UniProt Q9UM47). Description: NOTCH3 binders on small-molecule microarray, primary screen, biochemical, 635/667 nm fluorescence (AID 1096). The following applies: NOTCH3 binding, 635 nm fluorescence, higher = more signal.
Assay [10] in a line: small-molecule microarray binders of probe aEGFR, primary screen, biochemical, biotinylated probe, 635/667 nm fluorescence (AID 1097).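 Also: probe is a biotinylated anti-EGFR antibody binding compounds printed on slides; score combines fluorescence near 667 nm and signal to noise of each spot.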 The following applies: higher = more signal.
The subject of assay [11] is Plasmodium falciparum Sir2 (PF13_0152, Sir2A). In words: pfSir2 binders on small-molecule microarrays, primary screen, biochemical, small-molecule microarray, 635 nm fluorescence (AID 1098).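 Also: score merges spot fluorescence intensity with its signal-to-noise ratio.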 The following applies: small-molecule microarray binding, fluorescence 635 nm; higher = more signal.
The nature of assay [12]: small-molecule microarray binders of probe aDKK1, primary screen, biochemical, biotinylated probe, 635/667 nm fluorescence (AID 1099).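 Also: score merges 667nm spot fluorescence with signal to noise across triplicate slides; reference of the scale not given here.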 Conditions: higher = more signal.
The nature of assay [13]: small-molecule microarray binders of probe aCHRDL2, primary screen, biochemical, biotinylated probe, 635/667 nm fluorescence (AID 1100). The following applies: higher = more signal.
Assay [14] is described as follows: splicing luciferase reporter signal modulators, primary screen, spliceosome inhibition project, cell-based, HEK293, splice +/- reporter (AID 1101).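 Also: HEK293 cells carrying a splicing-competent luciferase reporter gene; test concentration not given here.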 The following applies: luminescence, 24 h, higher = more signal, called active from +8 up or from −8 down. (In general: A reporter such as luciferase makes a cellular process visible.)
For assay [15], the target named is Fibroblast growth factor 10 (Homo sapiens) (UniProt O15520). Description: FGF10 binders on small-molecule microarrays, primary screen, biochemical, small-molecule microarray, 635 nm fluorescence (AID 1102). The following applies: FGF10 binding, fluorescence 635 nm, higher = more signal.
Sequence of Fibroblast growth factor 10 (Homo sapiens) (O15520 whole entry, looked up): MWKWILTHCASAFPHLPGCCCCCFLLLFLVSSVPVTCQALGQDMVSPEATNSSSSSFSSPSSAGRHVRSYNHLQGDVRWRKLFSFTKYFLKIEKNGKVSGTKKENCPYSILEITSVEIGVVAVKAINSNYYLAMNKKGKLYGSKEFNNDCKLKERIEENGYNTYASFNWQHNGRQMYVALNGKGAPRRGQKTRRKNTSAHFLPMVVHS
In assay [16] the test system is glycogen synthase kinase-3 (GSK3A per assay name; protocol says GSK3B). In words: GSK3 binders on small-molecule microarrays, primary screen, biochemical, small-molecule microarray, 635 nm fluorescence, GSK3A (AID 1103). Also: the record names both GSK3A and GSK3B. The following applies: small-molecule microarray binding, fluorescence 635 nm; higher = more signal.
Assay [17] deals with Epidermal growth factor receptor (Homo sapiens) (UniProt P00533). Description: EGFR binders on small-molecule microarrays, primary screen, biochemical, small-molecule microarray, 635 nm fluorescence (AID 1104).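 Also: score merges 667 nm emission intensity with spot signal to noise over triplicate slides.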 The following applies: EGFR binding, higher = more signal.
Sequence of Epidermal growth factor receptor (Homo sapiens) (P00533 whole entry, looked up): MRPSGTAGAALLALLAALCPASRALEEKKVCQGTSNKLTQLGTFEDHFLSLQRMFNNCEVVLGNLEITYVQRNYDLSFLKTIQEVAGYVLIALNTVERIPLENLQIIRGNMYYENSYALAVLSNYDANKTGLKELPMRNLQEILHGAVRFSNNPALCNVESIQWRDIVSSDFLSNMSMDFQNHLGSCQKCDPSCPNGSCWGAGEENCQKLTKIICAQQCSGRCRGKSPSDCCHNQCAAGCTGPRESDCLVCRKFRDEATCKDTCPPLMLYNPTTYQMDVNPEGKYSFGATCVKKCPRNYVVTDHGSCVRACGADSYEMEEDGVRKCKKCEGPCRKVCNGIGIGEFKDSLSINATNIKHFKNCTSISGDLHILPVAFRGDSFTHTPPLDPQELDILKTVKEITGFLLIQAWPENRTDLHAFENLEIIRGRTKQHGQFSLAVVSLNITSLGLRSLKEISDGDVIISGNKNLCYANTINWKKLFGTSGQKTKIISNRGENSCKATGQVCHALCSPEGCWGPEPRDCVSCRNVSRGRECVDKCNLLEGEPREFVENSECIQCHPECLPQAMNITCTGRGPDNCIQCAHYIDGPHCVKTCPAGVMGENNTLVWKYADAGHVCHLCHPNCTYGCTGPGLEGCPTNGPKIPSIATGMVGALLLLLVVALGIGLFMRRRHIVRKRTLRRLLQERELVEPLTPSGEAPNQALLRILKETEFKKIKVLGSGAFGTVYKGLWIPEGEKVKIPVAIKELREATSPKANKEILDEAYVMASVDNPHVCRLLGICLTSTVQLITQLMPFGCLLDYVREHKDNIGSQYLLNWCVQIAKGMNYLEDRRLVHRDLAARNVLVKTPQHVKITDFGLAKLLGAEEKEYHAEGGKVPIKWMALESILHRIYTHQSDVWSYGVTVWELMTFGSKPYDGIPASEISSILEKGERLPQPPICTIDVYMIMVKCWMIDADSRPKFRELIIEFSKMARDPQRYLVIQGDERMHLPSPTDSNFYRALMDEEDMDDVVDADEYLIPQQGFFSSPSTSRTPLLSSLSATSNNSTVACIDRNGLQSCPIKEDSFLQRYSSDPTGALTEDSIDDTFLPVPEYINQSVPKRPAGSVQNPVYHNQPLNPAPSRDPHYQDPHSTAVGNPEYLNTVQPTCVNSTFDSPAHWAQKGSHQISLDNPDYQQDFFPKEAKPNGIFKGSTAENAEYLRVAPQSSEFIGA
Assay [18] deals with Follistatin-related protein 3 (Homo sapiens) (UniProt O95633). In words: FSTL3 binders on small-molecule microarrays, primary screen, biochemical, small-molecule microarray, 635 nm fluorescence (AID 1105).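 Also: score merges emission near 667 nm and signal to noise per printed spot across three slides.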 Conditions: FSTL3 binding, higher = more signal.
Sequence of Follistatin-related protein 3 (Homo sapiens) (O95633 whole entry, looked up): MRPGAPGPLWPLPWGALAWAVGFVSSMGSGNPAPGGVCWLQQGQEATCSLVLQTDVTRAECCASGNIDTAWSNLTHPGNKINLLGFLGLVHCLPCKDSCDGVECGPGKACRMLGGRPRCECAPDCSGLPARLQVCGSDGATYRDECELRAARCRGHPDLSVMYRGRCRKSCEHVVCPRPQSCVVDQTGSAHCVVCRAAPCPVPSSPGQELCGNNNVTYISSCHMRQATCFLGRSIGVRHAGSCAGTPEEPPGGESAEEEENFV
Assay [19] concerns the target Dickkopf-related protein 1 (Homo sapiens) (UniProt O94907). In words: DKK1 binders on small-molecule microarrays, primary screen, biochemical, small-molecule microarray, 635 nm fluorescence scan (AID 1106).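 Also: score merges emission near 667 nm with signal to noise over three replicate slides.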 Conditions: DKK1 binding, higher = more signal.
The test system of assay [20] is Inhibin beta A chain (activin A). Description: INHBA (activin A) binders on microarrays, primary screen, biochemical, small-molecule microarray, 635 nm fluorescence scan (AID 1107).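 Also: mouse activin A protein probed at 4.33 µg/mL on printed slides; score merges bound-protein fluorescence near 667 nm with spot signal-to-noise.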 Conditions: small-molecule microarray binding, higher = more signal.

Activity calls are given as the source filed them.

Sequence of Neurogenic locus notch homolog protein 3 (Homo sapiens) (Q9UM47 whole entry, looked up): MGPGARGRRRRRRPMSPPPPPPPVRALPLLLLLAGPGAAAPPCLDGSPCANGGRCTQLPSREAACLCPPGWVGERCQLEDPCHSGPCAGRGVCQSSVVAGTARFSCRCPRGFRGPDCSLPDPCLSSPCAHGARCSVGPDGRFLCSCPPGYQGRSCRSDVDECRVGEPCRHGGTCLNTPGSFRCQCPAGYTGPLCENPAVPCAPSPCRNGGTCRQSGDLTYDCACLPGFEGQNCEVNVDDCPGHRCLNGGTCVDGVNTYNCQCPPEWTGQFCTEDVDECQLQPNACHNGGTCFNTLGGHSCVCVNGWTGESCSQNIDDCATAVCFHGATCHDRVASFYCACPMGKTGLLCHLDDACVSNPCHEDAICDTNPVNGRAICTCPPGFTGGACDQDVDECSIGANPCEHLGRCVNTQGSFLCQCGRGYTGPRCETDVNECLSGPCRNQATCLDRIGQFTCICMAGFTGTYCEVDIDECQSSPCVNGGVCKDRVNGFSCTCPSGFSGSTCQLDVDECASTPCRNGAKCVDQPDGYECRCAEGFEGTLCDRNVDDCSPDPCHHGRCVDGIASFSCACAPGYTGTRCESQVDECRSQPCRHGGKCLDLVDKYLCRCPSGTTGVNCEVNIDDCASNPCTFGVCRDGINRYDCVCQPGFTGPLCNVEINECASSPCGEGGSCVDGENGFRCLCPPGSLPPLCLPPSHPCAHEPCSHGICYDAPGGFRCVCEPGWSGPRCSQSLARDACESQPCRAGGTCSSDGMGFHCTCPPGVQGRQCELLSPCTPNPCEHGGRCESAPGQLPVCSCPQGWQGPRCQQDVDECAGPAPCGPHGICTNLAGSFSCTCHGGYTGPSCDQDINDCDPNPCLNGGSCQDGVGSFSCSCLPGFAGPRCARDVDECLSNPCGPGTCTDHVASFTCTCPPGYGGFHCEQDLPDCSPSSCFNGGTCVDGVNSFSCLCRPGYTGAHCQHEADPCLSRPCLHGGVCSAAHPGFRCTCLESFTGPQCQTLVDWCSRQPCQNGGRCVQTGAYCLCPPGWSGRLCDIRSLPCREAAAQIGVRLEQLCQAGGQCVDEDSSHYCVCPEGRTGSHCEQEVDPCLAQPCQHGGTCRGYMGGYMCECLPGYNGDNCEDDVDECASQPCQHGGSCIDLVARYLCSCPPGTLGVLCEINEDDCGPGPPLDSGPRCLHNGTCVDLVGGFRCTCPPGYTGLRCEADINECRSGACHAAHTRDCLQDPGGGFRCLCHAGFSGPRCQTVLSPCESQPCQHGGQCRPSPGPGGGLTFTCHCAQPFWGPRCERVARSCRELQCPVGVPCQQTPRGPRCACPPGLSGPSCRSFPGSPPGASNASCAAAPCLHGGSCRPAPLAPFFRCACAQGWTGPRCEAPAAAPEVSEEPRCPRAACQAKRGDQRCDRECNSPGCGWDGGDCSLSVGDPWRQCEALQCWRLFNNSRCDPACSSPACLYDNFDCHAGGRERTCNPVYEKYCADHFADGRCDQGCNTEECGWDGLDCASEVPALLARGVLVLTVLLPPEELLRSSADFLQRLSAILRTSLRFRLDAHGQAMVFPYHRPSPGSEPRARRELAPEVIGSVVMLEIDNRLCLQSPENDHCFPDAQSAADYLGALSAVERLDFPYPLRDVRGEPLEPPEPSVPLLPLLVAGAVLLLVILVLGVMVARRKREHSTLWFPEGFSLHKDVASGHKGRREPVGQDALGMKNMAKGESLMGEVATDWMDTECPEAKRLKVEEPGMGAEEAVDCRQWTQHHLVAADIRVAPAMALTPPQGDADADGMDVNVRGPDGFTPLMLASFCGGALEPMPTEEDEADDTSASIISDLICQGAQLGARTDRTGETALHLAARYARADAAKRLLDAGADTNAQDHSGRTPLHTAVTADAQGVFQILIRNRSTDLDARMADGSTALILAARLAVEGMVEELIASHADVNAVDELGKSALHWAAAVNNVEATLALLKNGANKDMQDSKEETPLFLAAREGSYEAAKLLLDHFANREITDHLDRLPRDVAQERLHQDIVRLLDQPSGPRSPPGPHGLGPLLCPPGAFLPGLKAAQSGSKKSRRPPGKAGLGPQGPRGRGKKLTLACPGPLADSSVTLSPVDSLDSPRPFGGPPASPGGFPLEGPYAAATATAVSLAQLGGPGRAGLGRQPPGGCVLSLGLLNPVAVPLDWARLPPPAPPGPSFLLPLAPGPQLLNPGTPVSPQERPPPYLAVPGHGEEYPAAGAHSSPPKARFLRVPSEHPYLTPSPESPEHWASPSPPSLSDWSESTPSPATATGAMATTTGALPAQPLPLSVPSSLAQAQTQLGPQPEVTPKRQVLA
Sequence of Torsin-1A-interacting protein 2 (Homo sapiens) (Q8NFQ8 whole entry, looked up): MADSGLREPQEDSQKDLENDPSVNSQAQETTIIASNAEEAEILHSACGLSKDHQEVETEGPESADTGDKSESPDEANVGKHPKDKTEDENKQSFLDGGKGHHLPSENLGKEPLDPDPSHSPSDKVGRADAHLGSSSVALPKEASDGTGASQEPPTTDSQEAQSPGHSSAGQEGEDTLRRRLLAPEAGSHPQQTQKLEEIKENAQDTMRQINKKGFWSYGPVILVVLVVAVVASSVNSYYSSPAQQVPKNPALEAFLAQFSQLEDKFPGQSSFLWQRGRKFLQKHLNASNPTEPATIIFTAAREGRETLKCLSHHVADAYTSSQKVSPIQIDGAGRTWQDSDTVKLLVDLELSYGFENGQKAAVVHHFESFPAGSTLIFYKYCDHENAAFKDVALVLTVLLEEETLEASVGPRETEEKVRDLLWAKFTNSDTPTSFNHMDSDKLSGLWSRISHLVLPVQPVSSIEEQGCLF
Sequence of Dickkopf-related protein 1 (Homo sapiens) (O94907 whole entry, looked up): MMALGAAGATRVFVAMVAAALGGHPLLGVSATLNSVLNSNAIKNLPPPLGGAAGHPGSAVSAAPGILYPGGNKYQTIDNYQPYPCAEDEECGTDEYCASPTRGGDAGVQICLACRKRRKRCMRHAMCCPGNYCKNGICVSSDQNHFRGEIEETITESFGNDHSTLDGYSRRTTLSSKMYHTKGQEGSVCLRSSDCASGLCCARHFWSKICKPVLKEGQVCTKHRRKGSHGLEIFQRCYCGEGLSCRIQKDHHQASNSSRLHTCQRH

As to `O=[N+]([O-])c1ccc(C[n+]2ccc3ccc(O)cc3c2)o1`, the composite z-score in [1] was 0.536; in assay [5], 0.803; in [7], -0.155; in [8], -0.147; in assay [9], 0.791; in assay [10], -0.0867. The composite z-score in assay [11] is 0.595; in [12] it was 0.174; in [13], -0.144; in assay [15], 0.297; in assay [16], 0.314; in assay [17], 0.219. Besides, the composite z-score in assay [18] came out at 0.42; in [19] it was 0.0242; in assay [20], 0.618. The z-score is -0.0384 (inactive) in assay [2]; -7.09 (inactive) in assay [3]; -0.5 (inactive) in assay [4]; -2.03 (inactive) in assay [6]; -0.0287 (inactive) in [14].

For the compound `C=CCNC(=O)[C@@H]1[C@H]2C(=O)O[C@H](c3ccccc3)[C@H](c3ccccc3)N2[C@H](c2ccc(OCCO)cc2)[C@@]12C(=O)N(C(=O)OCCOC)c1ccc(C#CC3(O)CCCCCC3)cc12`, the composite z-score was found to be 1.56 in [1]; 1.6 in assay [5]; 0.505 in [7]; 0.205 in [8]; 0.955 in assay [9]; 0.108 in assay [10]. Further, the composite z-score was found to be 1.12 in assay [11]; 0.342 in assay [12]; 0.375 in assay [13]; 0.325 in assay [15]; 0.871 in assay [16]; 0.432 in assay [17]. Also, the values for the composite z-score in assay [18], in [19] and in assay [20] were 0.702, 0.125 and 1.34, respectively. Also, the z-score in [2] is -1.05 (inactive); in assay [3], -1.64 (inactive); in assay [4], 3.24 (inactive); in assay [6] it was 2.89 (inactive); in assay [14] it was -0.929 (inactive).

Regarding `CO[C@H]1COC(=O)[C@H](C)NC(=O)CC=C[C@@H](C)[C@H](NS(=O)(=O)c2ccc(C)cc2)COC(=O)CC=C[C@@H]1C`, the composite z-score in assay [1] is 0.0763; in [5], -0.876; in assay [7], -0.186; in assay [8], 0.678; in assay [9] it was -0.734; in assay [10], -0.119. For the same compound, the composite z-score was 0.997 in assay [11]; -0.667 in assay [12]; -1.28 in assay [13]; 0.27 in assay [15]; -0.0078 in [16]; 0.778 in assay [17]. The results for the composite z-score in assay [18], in assay [19] and in [20] were 0.956, 0.979 and 1.47, respectively. The z-score in assay [2] was -0.733 (inactive); in assay [3], -0.635 (inactive); in [4] it was -1.1 (inactive); in [6], 0.119 (inactive); in assay [14], -0.489 (inactive).

Turning to `CCN1C(C)=C(C(=O)OC)[C@@H](c2ccccc2)N2C(=O)[C@](O)(C(=O)OC)[C@@H](c3ccccc3)C(C(C)=O)=C12`, the composite z-score in assay [1] is -0.107; in [5], 0.241; in [7] it was 0.0417; in [8] it was 0.506; in assay [9], 0.768; in [10] it was 0.186. Further, the composite z-score in assay [11] is -1.67; in [12], 0.182; in [13], -0.539; in [15] it was 0.799; in [16], 0.529; in assay [17], 0.621. Further, the results for the composite z-score in [18], in [19] and in [20] were 1.04, 0.515 and 1.15, respectively. Moreover, the z-score in assay [2] was -3.56 (inactive); in [3], -3.03 (inactive); in assay [4], -2.26 (inactive); in [6], 0.556 (inactive); in [14], -2.82 (inactive).

For `CO[C@@H]1COC(=O)[C@H](C)NC(=O)CC=C[C@@H](C)[C@H](OC)COC(=O)[C@H](C)NC(=O)CC=C[C@H]1C`, the composite z-score in assay [1] was 0.0529; in assay [5], -0.391; in [7], -0.137; in assay [8] it was 0.705; in [9] it was 0.546; in assay [10], -0.121. The composite z-score in assay [11] is 0.343; in assay [12], -0.58; in assay [13], -0.717; in assay [15], 0.43; in assay [16] it was 0.57; in assay [17], 0.55. Besides, the composite z-score in assay [18] came out at 0.66; in assay [19] it was 0.503; in assay [20], 0.136. The z-score in [2] was 0.611 (inactive); in [3], -0.76 (inactive); in assay [4], 0.0943 (inactive); in assay [6] it was 0.485 (inactive); in [14], -0.415 (inactive).
